Only some compounds are listed: those with a hit (about 6.9% of all), similar ones and a draw of the others.
IL-1B inflam inh – inflammasome signaling inhibition, IL-1 beta readout; THP-1 LPS/ATP IL-1B secretion, AlphaLISA, 16 h; stronger effect = lower value; activity change, % at 57.5 µM; 360,000 tested, 4.7% active; AID 743279; in the data active = activity change below about -50%; inconclusive = mostly about -30% to -49%; also: % is scaled to controls: 0 for no effect and ±100 for the full control effect
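Secreted IL-1B measured by AlphaLISA bead assay after 16 h compound exposure of THP-1 cells; compounds (final up to 57.5 uM) added 1 h before LPS (250 ng/mL) and ATP (1.25 mM) stimulation; lower signal means less secretion.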
Vif-A3F inh – Vif-A3F binding inhibition | 390,000 tested, 0.2% active | AID 602313 | HeLa A3F-eYFP + Vif (tagged APOBEC3F with the HIV-1 protein that degrades it), YFP fluorescence increase | Potency, µM (doses to about 46.1 µM), for the others: at the highest dose activity, negative = active; also: potency is read from the fitted curve at half-maximal effect; % of control where 0% means no effect; nearly all actives have a fitted effect of over 65% in size
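HeLa cells stably expressing A3F-eYFP plus Vif, plated and incubated overnight at 37 deg C, then exposed to compounds overnight at 37 deg C. Blocked degradation read as raised yellow fluorescence (Ex 488/Em 500-530).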
Giardia killer – Giardia lamblia killing; activity change, % at 7.66 µM, hits read low; AID 540267; Giardia lamblia trophozoite viability; 340,000 tested, 0.15% active; in the data active = activity change below about -80%; inconclusive = between about -30% and that limit;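 also: parasites exposed to compound for two days anaerobically before the ATP read; % is scaled to controls: 0 for no effect and ±100 for the full control effect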
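Trophozoite viability was measured as ATP-dependent luminescence, read 15-30 min after reagent addition. Before that, parasites at 100 cells/well were exposed to compounds for 48 h, anaerobically, at 37 deg C.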
MCF10A rerep – DNA re-replication induction in MCF 10a cells; MCF 10A DNA re-replication, Hoechst nuclear intensity, 48 h; Potency, µM (titrated, usually from 46.1 µM), inactives show at the top dose activity, positive = re-replication, usual class: activators; 350,000 tested, 2.9% active; AID 624296; also: potency is read from the fitted curve at half-maximal effect; % of control where 0% means no effect; nearly all actives have a fitted effect of over 50% in size
Vif-APOBEC3G blk – Vif-A3G binding inhibition; Q9HC16; HeLa A3G-eYFP + Vif (tagged APOBEC3G with the HIV-1 protein that degrades it), YFP fluorescence, overnight; Potency, µM (titrated, usually from 46.1 µM), for the others: top-dose activity, negative = active, most hits filed as inhibitors; 410,000 tested, 0.076% active; AID 602310; also: potency is read from the fitted curve at half-maximal effect; % is scaled to controls: 0 for no effect and ±100 for the full control effect; nearly all actives have a fitted effect of over 60% in size
Target sequence (Q9HC16 whole entry, looked up): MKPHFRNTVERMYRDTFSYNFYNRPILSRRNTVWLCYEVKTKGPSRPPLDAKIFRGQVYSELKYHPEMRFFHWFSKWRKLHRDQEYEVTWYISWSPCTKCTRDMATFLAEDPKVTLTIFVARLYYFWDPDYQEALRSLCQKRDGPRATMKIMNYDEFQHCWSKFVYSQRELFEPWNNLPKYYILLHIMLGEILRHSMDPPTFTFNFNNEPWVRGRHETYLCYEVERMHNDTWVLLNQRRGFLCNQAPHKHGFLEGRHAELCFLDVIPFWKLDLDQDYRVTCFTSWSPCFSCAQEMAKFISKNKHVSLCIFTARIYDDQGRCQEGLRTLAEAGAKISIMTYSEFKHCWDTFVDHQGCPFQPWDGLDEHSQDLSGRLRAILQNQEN
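Read-out is eYFP fluorescence (Ex 488/Em 500-530) from Vif-expressing HeLa A3G-eYFP cells; more signal means A3G escaped Vif-mediated degradation. Cells plated overnight, compound pinned in, incubated overnight at 37 deg C.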
SW480 rerep – induces DNA re-replication in SW480 colon adenocarcinoma cells | SW480 DNA re-replication, Hoechst DNA content imaging, 48 h | 340,000 tested, 1.8% active | AID 624297 | Potency, µM (doses to about 46.1 µM), without a hit: at the top dose re-replication activation, actives largely listed as activators; also: potency is read from the fitted curve at half-maximal effect; % of control where 0% means no effect; nearly all actives have a fitted effect of over 55% in size
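Cells (250 per well) received 23 nL compound or DMSO by pin tool and were kept 48 hr at 37 C, 5% CO2. Nuclei were then stained with Hoechst for 40 min and scanned for DNA content.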
Starred values were filed as active, the others as inactive; ? = inconclusive; . = no result shown; [ ] = dose if it differs, or a comment. Unless noted, calls follow the shape of the dose curve; as a rule, active = well fitted curve in the direction sought with a large enough effect; inconclusive = small, poorly fitted or top-dose-only effect, or another doubt; inactive = no such curve, though single readings can be large; an effect the other way counts as inactive or inconclusive.

SMILES | IL-1B inflam inh | Vif-A3F inh | Giardia killer | MCF10A rerep | Vif-APOBEC3G blk | SW480 rerep
COc1ccc(-n2c(=O)c3c(c4cc(OC)ccc4n3C)n(C)c2=O)cc1 | . | -6.6% | . | . | -0.6% | .
CC(C)(C)OC(=O)NC(Cc1ccccc1)C(=O)NC1COC2CC(n3ccc(=O)[nH]c3=O)OC12 (centres undefined) | . | . | -17.6 | . | -2.8% | .
CN1C(=O)/C(=C\c2ccccc2OCc2ccccc2)SC1=S | 26.1 | ? | -21.4 | 1.3% | 5.7% | -2.2%
CCc1cccc(NC(=O)c2cc3c(=O)[nH]c4ccccc4c3n2C)c1 | . | -13.8% | . | . | -5.3% | .
CC(CN(C)C)CN1c2ccccc2Sc2ccc(C(F)(F)F)cc21 (centres undefined) | . | . | . | 11.2% | . | ?
CCOC(=O)c1c(S(=O)(=O)N2CCCC(C(=O)N3CCN(c4ccc(F)cc4)CC3)C2)c(C)n(C)c1C (centres undefined) | . | -6.8% | . | . | 1.8% | .
NC(=O)c1nsc(C(=O)N(c2ccccc2)C(C(=O)NCC2CCCO2)c2ccc3ncccc3c2)c1N (centres undefined) | -55.0* | 7.4% | 12.1 | -1.5% | -4.0% | -1.2%
Cc1nc(SCc2ccc(OCCC(C)C)cc2)n[nH]1 | 22.6 | 1.6% | 4.1 | 12.6% | -0.7% | 23.1µM*
Nc1ccc(/C=C/C(=O)c2cccs2)cc1 | -108.7* | ? | -15.0 | 13.4% | -15.3% | ?
CCCN(CCC)c1ccc(/C=C/c2ccnc3ccccc23)cc1 | . | . | . | . | 11.2µM* | .
N=C1/C(=C/c2ccc(-c3cccc(C(=O)O)c3)o2)C(=O)N=C2SC=C(c3ccccc3)N12 | 38.6 | 7.2% | -4.8 | 5.8µM* | -0.9% | -2.5%
C[n+]1ccc(/C=C/c2ccc(F)cc2)c2ccccc21 | . | . | . | . | 8.0% | .
Cc1c(Cl)cccc1NC(=S)NCCc1ccc(Cl)cc1 | . | 1.5% | 11.8 | 16.5% | 1.3% | 13µM*
CCCCSCCCNC(=O)c1cc(-c2cccnc2)nc2ccc(S(=O)(=O)N3CCC(C)CC3)cc12 | . | 0.3% | . | . | 1.7% | .
N#CC(=C1C=C(Br)C(=NO)C=C1Cl)c1ccc(Cl)cc1 | ? | -5.7% | . | . | -7.8% | .
CCc1ccc(NC(=S)NC2CC3CCCC(C2)N3Cc2cccs2)cc1 (centres undefined) | -90.5* | 7.7% | -13.9 | 0.0% | 0.7% | 14.6µM*
COCCNc1nc(NCCOC)c2sc(-c3ccccc3)cc2n1 | . | . | . | . | -7.5% | .
COCCCNC(=O)c1c(N)n(-c2ccc3c(c2)OCO3)c2nc3ccccc3nc12 | -24.1 | -9.5% | 7.9 | 10µM* | -1.3% | 6.51µM*
O=[N+]([O-])c1ccc2nc(CO)[nH]c2c1 | . | . | . | . | -4.2% | .
CCN1C(=O)/C(=C\c2ccco2)C(C(=O)OC)=C1C | -9.7 | 7.0% | -1.1 | -184.8%[0.0737 µM] | -1.3% | -10.6%
CCOC(=O)c1cc(-c2ccccc2)sc1NC(=O)CCN1C(=O)c2ccccc2C1=O | 3.5 | 0.8% | -8.6 | 6.8% | -0.5% | -3.3%
COc1ccc(NC(=O)c2ccc(F)cc2)cc1S(=O)(=O)Nc1cc(C)ccc1Br | -25.9 | -27.2% | 23.5 | 14.6µM* | -15.7% | ?
COc1ccc(-c2cc(-c3nnc(COC(=O)C4CC4C)o3)c3ccccc3n2)cc1OC (centres undefined) | -52.5* | -19.1% | -12.0 | ? | 3.6% | 16.4µM*
Cc1c(C)n(CC(O)CN2CCCCCC2)c2ccccc12 (centres undefined) | -19.8 | 6.9% | 35.2 | 1.9% | 0.7% | 0.7%
CCC(CC)COC(=O)C1=C(C)NC(=O)NC1c1ccc(OC)cc1 (centres undefined) | ? | -8.0% | 8.8 | 1.2% | -7.1% | 1.1%
SMILES | IL-1B inflam inh | Vif-A3F inh | Giardia killer | MCF10A rerep | Vif-APOBEC3G blk | SW480 rerep
CS(=O)(=O)Nc1ccc(C2=NN(S(C)(=O)=O)C(c3ccc4nccnc4c3)C2)cc1 (centres undefined) | 0.7 | 22.4µM* | -6.7 | 1.5% | ? | 4.1%
COc1ccc(CCC(C)N2CCC(CO)(Cc3ccccc3)CC2)cc1 (centres undefined) | -56.5* | -1.6% | 28.2 | ? | -11.3% | 1.9%
CC(=O)c1cc2ccccc2c2ccccc12 | . | . | . | . | -2.0% | .
COc1ccc(/C=C2/CSC/C(=C/c3ccc(OC)c(OC)c3)C2=O)cc1OC | -116.8* | ? | -21.5 | ? | ? | 2.91µM*
Cc1nc(Sc2ccc(Cl)cc2)c(C#N)c(C)c1[N+](=O)[O-] | . | 7.9% | 4.4 | 18.4µM* | -1.0% | ?
COc1ccc(/C=N/NC(=O)c2cc3c(ccc4ccccc43)o2)cc1OC | -7.0 | -15.7% | -4.5 | 16.4µM* | -16.3% | ?
Cc1ccccc1-c1nc(C#N)c(N2CCC(C)CC2)o1 | -3.6 | -22.7% | -7.3 | 21.2% | 1.6% | -23.2%
CN(C)/C=C/C(=O)c1ccc(Cl)c([N+](=O)[O-])c1 | -96.0* | -12.3% | 7.7 | -5.6% | -6.6% | 4.6%
CCN(Cc1ccccc1)C(=O)c1oc2ccc(S(=O)(=O)N3CCOCC3)cc2c1C | -52.8* | -10.6% | 29.5 | 1.4% | 3.0% | -3.7%
N=C1/C(=C\c2ccc(-c3cc(Cl)cc(Cl)c3)o2)C(=O)N=C2SC=C(c3ccccc3)N12 | 1.2 | -7.0% | -5.1 | -0.1% | -5.3% | -6.2%
CCOC(=O)C1CCN(CC(=O)Nc2ccc(OC)c(Cl)c2)CC1 | -0.2 | 8.4% | 6.0 | -0.6% | 0.8% | -3.1%
CCN(CC)c1ccc(C(=O)Nc2ccccc2)cc1[N+](=O)[O-] | -95.6* | -8.5% | 3.5 | 2.3% | -4.3% | -47.6%
CCOC(=O)c1cc(S(=O)(=O)N2CCN(c3ccc(C(C)=O)cc3)CC2)[nH]n1 | . | -1.2% | . | . | -5.0% | .
COc1cccc(-c2cc(C(=O)N3CCN(c4ncccn4)CC3)c3ccccc3n2)c1 | ? | 0.1% | -23.1 | 14.6µM* | -8.1% | -30.9%
CCn1c(C)cc(/C=C2/SC(=O)N(CC(=O)N3CCCC3)C2=O)c1C | -13.0 | -24.0% | -15.5 | 0.7% | -1.5% | -0.6%
N#Cc1ccccc1OCCN1C(=O)c2ccccc2C1=O | 19.4 | -1.1% | -12.0 | 11.6µM* | -2.1% | -10.2%
O=C(c1cnn(-c2ccc(F)cc2)c1-n1cccc1)N1CCN(c2ccccc2)CC1 | . | 10.8% | . | . | -2.2% | .
N#CC(C#N)=C1C=CC=CN1/C(=C\c1ccco1)C(=O)c1ccc(Cl)cc1 | -100.7* | ? | 1.9 | 1.64µM* | ? | 2.59µM*
CCCCCn1c(CNC(=O)c2cccs2)nc2ccccc21 | -53.8* | 1.8% | 0.2 | 27.6% | 0.0% | 5.9%
CC(=O)OCC(NC(=O)C(COCc1ccccc1)NC(=O)OC(C)(C)C)C1OC(n2ccc(=O)[nH]c2=O)C(OC(C)=O)C1OC(C)=O (centres undefined) | . | . | 1.8 | . | 2.2% | .
Cc1ccc(S(=O)(=O)N2CCN(c3nc(-c4ccnnc4)nc4ccccc34)CC2)cc1 | . | . | -3.2 | . | . | .

Compound activity from PubChem BioAssay.
